Inconclusive results are not listed. A call without a number means that no potency is given here. The source made the active and inactive calls. Calls follow the shape of the dose curve; as a rule, active = well fitted cell-killing curve with a large enough effect in the repeat runs; inconclusive = weak or mixed curves, or effect the other way; inactive = flat fitted curve, though single readings scatter.
Experiments:
[1] = cAMP Responsive Elements (CRE) small molecule antagonists, cell-based qHTS assay: qHTS cell viability counter screen (AID 2060913); also: nearly all actives have a fitted effect of over 40% in size
Outline: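 Steps: cells plated and held 18 hrs at 37 C/5% CO2; compounds and NKH477 (0.25 uM final) added; 3 hrs incubation; reporter substrate read; CellTiter-Glo added to measure cytotoxicity by luminescence.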

[2] = cAMP Responsive Elements (CRE) small molecule agonists, cell-based qHTS assay: qHTS cell viability counter screen (AID 2060914);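 also: viability read after 3 h of compound exposure; nearly all actives have a fitted effect of over 50% in size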
Outline: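 Cells are seeded and incubated 18 h, treated with compounds in DMSO for 3 h, read for the bla reporter, then given CellTiter-Glo; luminescence is measured after 30 min at room temperature.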

Row | SMILES | Potency [1] | Potency [2]
1 | SC1CCCC1 | inactive | inactive
2 | COC(=O)/C=C(/C)N | inactive | inactive
3 | COc1ccc2cccc(CCNC(C)=O)c2c1 | inactive | inactive
4 | CC[C@H](NC(=O)c1cc(F)ccc1NS(=O)(=O)c1cccc2cccnc12)c1ccccc1 | inactive | inactive

— PubChem BioAssay (Tox21)
